Reference: paper PMC5540273 (PLoS ONE, 2017)

Tests used:
Settings in all cases: concentration: 1 μM, replicates: in singlicate; n = 1
ERK1 = test system: T1, ERK1
T1 construct: gene MAPK3

ERK2 = test system: T2, ERK2
T2 construct: gene MAPK1

ERK3 = test system: T3, ERK3
T3 construct: gene MAPK6

ERK4 = test system: T4, ERK4
T4 construct: gene MAPK4

ERK5 = test system: T5, ERK5
T5 construct: gene MAPK7

ERK8 = test system: T6, ERK8
T6 construct: gene MAPK15

ERN1 = test system: ERN1
FAK = test system: T7, FAK
T7 construct: gene PTK2

FER = test system: FER
FES = test system: FES
FGFR1 = test system: FGFR1
FGFR2 = test system: FGFR2
FGFR3 = test system: FGFR3
FGFR4 = test system: FGFR4
FGR = test system: FGR
FLT1 = test system: FLT1
FLT3-autoinhibited = test system: FLT3-autoinhibited
FLT3 = test system: FLT3
FLT4 = test system: FLT4
FRK = test system: FRK
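Note: KINOMEscan kinase panel screen.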

c1ccc(Oc2ccc(Nc3ccnc4cc(-c5ccc(CN6CCCCC6)o5)ccc34)cc2)nc1 [GW567143]
%Inh (ERK1): 13% | %Inh (ERK2): 0% | %Inh (ERK3): 0% | %Inh (ERK4): 0% | %Inh (ERK5): 0% | %Inh (ERK8): 0% | %Inh (ERN1): 26% | %Inh (FAK): 0% | %Inh (FER): 4% | %Inh (FES): 0% | %Inh (FGFR1): 9% | %Inh (FGFR2): 0% | %Inh (FGFR3): 1% | %Inh (FGFR4): 1% | %Inh (FGR): 65% | %Inh (FLT1): 20% | %Inh (FLT3-autoinhibited): 67% | %Inh (FLT3): 98.4% | %Inh (FLT4): 23% | %Inh (FRK): 33%

CC(C)(C)c1ccc(C(=O)Nc2cn3cc(-n4ccnc4)ccc3n2)cc1
%Inh (ERK1): 0% | %Inh (ERK2): 13% | %Inh (ERK3): 10% | %Inh (ERK4): 5% | %Inh (ERK5): 19% | %Inh (ERK8): 0% | %Inh (ERN1): 25% | %Inh (FAK): 7% | %Inh (FER): 0% | %Inh (FES): 0% | %Inh (FGFR1): 0% | %Inh (FGFR2): 22% | %Inh (FGFR3): 11% | %Inh (FGFR4): 7% | %Inh (FGR): 0% | %Inh (FLT1): 0% | %Inh (FLT3-autoinhibited): 21% | %Inh (FLT3): 71% | %Inh (FLT4): 0% | %Inh (FRK): 10%

CCOc1nccc(-c2c(-c3ccc(F)cc3)ncn2C2CCNCC2)n1 [SB-249175]
%Inh (ERK1): 0% | %Inh (ERK2): 0% | %Inh (ERK3): 26% | %Inh (ERK4): 13% | %Inh (ERK5): 12% | %Inh (ERK8): 2% | %Inh (ERN1): 1% | %Inh (FAK): 0% | %Inh (FER): 9% | %Inh (FES): 0% | %Inh (FGFR1): 25% | %Inh (FGFR2): 3% | %Inh (FGFR3): 11% | %Inh (FGFR4): 4% | %Inh (FGR): 0% | %Inh (FLT1): 18% | %Inh (FLT3-autoinhibited): 18% | %Inh (FLT3): 39% | %Inh (FLT4): 2% | %Inh (FRK): 6%

NCCC(NC(=O)c1cc(Br)c(-c2ccnc3[nH]ccc23)s1)c1ccccc1.O=C(O)C(F)(F)F.O=C(O)C(F)(F)F (centres unmarked) [GSK1307810]
%Inh (ERK1): 4% | %Inh (ERK2): 0% | %Inh (ERK3): 7% | %Inh (ERK4): 0% | %Inh (ERK5): 0% | %Inh (ERK8): 33% | %Inh (ERN1): 22% | %Inh (FAK): 9% | %Inh (FER): 3% | %Inh (FES): 0% | %Inh (FGFR1): 73% | %Inh (FGFR2): 74% | %Inh (FGFR3): 45% | %Inh (FGFR4): 36% | %Inh (FGR): 13% | %Inh (FLT1): 73% | %Inh (FLT3-autoinhibited): 25% | %Inh (FLT3): 88% | %Inh (FLT4): 39% | %Inh (FRK): 22%

Fc1cc(Cl)ccc1Nc1ccnc2cc(-c3ccc(CN4CCOCC4)o3)ccc12 [GW560109]
%Inh (ERK1): 12% | %Inh (ERK2): 0% | %Inh (ERK3): 0% | %Inh (ERK4): 0% | %Inh (ERK5): 0% | %Inh (ERK8): 19% | %Inh (ERN1): 16% | %Inh (FAK): 0% | %Inh (FER): 6% | %Inh (FES): 0% | %Inh (FGFR1): 40% | %Inh (FGFR2): 33% | %Inh (FGFR3): 26% | %Inh (FGFR4): 30% | %Inh (FGR): 91.2% | %Inh (FLT1): 86% | %Inh (FLT3-autoinhibited): 6% | %Inh (FLT3): 53% | %Inh (FLT4): 88% | %Inh (FRK): 86%

CC(C)c1nc(-c2cccc(NS(=O)(=O)c3c(F)cccc3F)c2)c(-c2ccnc(Nc3ccc(N4CCOCC4)nc3)n2)s1.Cl [GSK1723980]
%Inh (ERK1): 0% | %Inh (ERK2): 0% | %Inh (ERK3): 0% | %Inh (ERK4): 0% | %Inh (ERK5): 0% | %Inh (ERK8): 97.9% | %Inh (ERN1): 50% | %Inh (FAK): 0% | %Inh (FER): 49% | %Inh (FES): 18% | %Inh (FGFR1): 14% | %Inh (FGFR2): 0% | %Inh (FGFR3): 4% | %Inh (FGFR4): 0% | %Inh (FGR): 98.4% | %Inh (FLT1): 98.3% | %Inh (FLT3-autoinhibited): 0% | %Inh (FLT3): 66% | %Inh (FLT4): 99.9% | %Inh (FRK): 96.3%

COc1cccc2c(-c3ccncc3)c(-c3ccc(F)cc3)nn12 [GW468513]
%Inh (ERK1): 5% | %Inh (ERK2): 0% | %Inh (ERK3): 0% | %Inh (ERK4): 0% | %Inh (ERK5): 0% | %Inh (ERK8): 16% | %Inh (ERN1): 0% | %Inh (FAK): 0% | %Inh (FER): 13% | %Inh (FES): 1% | %Inh (FGFR1): 11% | %Inh (FGFR2): 0% | %Inh (FGFR3): 1% | %Inh (FGFR4): 0% | %Inh (FGR): 13% | %Inh (FLT1): 29% | %Inh (FLT3-autoinhibited): 0% | %Inh (FLT3): 22% | %Inh (FLT4): 13% | %Inh (FRK): 5%

CN(c1ccc(F)c(NC(=O)c2cccc(OC(C)(C)C#N)c2Cl)c1)c1ccc2nc(NC(=O)C3CC3)sc2n1
%Inh (ERK1): 1% | %Inh (ERK2): 1% | %Inh (ERK3): 0% | %Inh (ERK4): 0% | %Inh (ERK5): 4% | %Inh (ERK8): 0% | %Inh (ERN1): 0% | %Inh (FAK): 1% | %Inh (FER): 0% | %Inh (FES): 0% | %Inh (FGFR1): 48% | %Inh (FGFR2): 72% | %Inh (FGFR3): 8% | %Inh (FGFR4): 26% | %Inh (FGR): 84% | %Inh (FLT1): 95.8% | %Inh (FLT3-autoinhibited): 0% | %Inh (FLT3): 96.7% | %Inh (FLT4): 99.8% | %Inh (FRK): 71%

CNc1nccc(-c2ccc3c(N)n[nH]c3c2)n1 [GSK2206003]
%Inh (ERK1): 3% | %Inh (ERK2): 0% | %Inh (ERK3): 0% | %Inh (ERK4): 32% | %Inh (ERK5): 9% | %Inh (ERK8): 28% | %Inh (ERN1): 4% | %Inh (FAK): 0% | %Inh (FER): 25% | %Inh (FES): 1% | %Inh (FGFR1): 41% | %Inh (FGFR2): 5% | %Inh (FGFR3): 11% | %Inh (FGFR4): 2% | %Inh (FGR): 29% | %Inh (FLT1): 49% | %Inh (FLT3-autoinhibited): 14% | %Inh (FLT3): 50% | %Inh (FLT4): 5% | %Inh (FRK): 6%

COc1cccc(NC(=O)NCCNc2ccnc(Nc3ccc(F)cc3)n2)c1 [GSK1379879]
%Inh (ERK1): 0% | %Inh (ERK2): 0% | %Inh (ERK3): 4% | %Inh (ERK4): 25% | %Inh (ERK5): 0% | %Inh (ERK8): 0% | %Inh (ERN1): 0% | %Inh (FAK): 0% | %Inh (FER): 8% | %Inh (FES): 0% | %Inh (FGFR1): 0% | %Inh (FGFR2): 53% | %Inh (FGFR3): 2% | %Inh (FGFR4): 9% | %Inh (FGR): 22% | %Inh (FLT1): 15% | %Inh (FLT3-autoinhibited): 0% | %Inh (FLT3): 0% | %Inh (FLT4): 0% | %Inh (FRK): 11%
